HT1080NT lethal: kills 2HG-producing HT-1080-NT fibrosarcoma cells | HT-1080-NT fibrosarcoma viability, CellTiter-Glo ATP luminescence, 48 h | Potency, µM (highest dose often 46.1 µM), usual class: cytotoxic | hit rate 1.6% among 360,000 | AID 686970;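 also: NT is the 2HG producing partner of a matched IDH1 knockdown line; nearly all actives have a fitted effect of over 55% in size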
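Read-out is CellTiter-Glo luminescence after 10 minutes at room temperature, following 48 hours' compound treatment of HT-1080-NT cells (750 cells/well, RPMI, 5% FBS, 37 degrees C).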
TDP1 cell noCPT: qHTS for Inhibitors of human tyrosyl-DNA phosphodiesterase 1 (TDP1): qHTS in cells in absence of CPT. Potency, µM (doses to about 46.2 µM), hits mostly inhibitors. hit rate 15% among 420,000. AID 686978, 2013. DT40 Tdp1-/- hTDP1 cells, no CPT, ATP luminescence, 48 h; also: nearly all actives have a fitted effect of over 55% in size
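DT40 Tdp1-/-;hTDP1 cells, no CPT (DMSO vehicle only), 400 cells/well; compounds pin-transferred; ≥48 hr, 37 °C; CellTiter-Glo 30 min RT dark, luminescence read.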
IL1B secr inh: inhibitors of inflammasome signaling (IL-1 beta secretion). activity change, % at 57.5 µM. AID 743279. hit rate 4.7% among 360,000. THP-1 LPS/ATP IL-1B secretion, AlphaLISA, 16 h; active compounds read low; in the data active = activity change below about -50%; inconclusive = mostly about -30% to -49%
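Secreted IL-1B measured by AlphaLISA bead assay after 16 h compound exposure of THP-1 cells; compounds (final up to 57.5 uM) added 1 h before LPS (250 ng/mL) and ATP (1.25 mM) stimulation; lower signal means less secretion.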
DT40 TDP1 CPT: growth inhibition of DT40 Tdp1-/-;hTDP1 cells with camptothecin (screen for TDP1 inhibitors) | chicken DT40 Tdp1-/-;hTDP1 cells + 20 nM CPT, ATP luminescence, 48 h | Potency, µM (doses to about 46.2 µM), actives largely listed as inhibitors | hit rate 12% among 420,000; also: nearly all actives have a fitted effect of over 55% in size
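Chicken DT40 Tdp1-/- cells stably complemented with human TDP1 were seeded at 400 cells/well in medium containing 20 nM camptothecin, exposed to pin-transferred compounds, and grown at 37 °C for at least 48 hr. Viability was read as ATP luminescence.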
uPA surface inh: blocks generation of uPA at the cell surface; AID 540303; Potency, µM (top dose mostly 38.3 µM), usual class: inhibitors; hit rate 0.31% among 330,000; cell surface uPA generation assay, qHTS; active = well fitted inhibition curve with a large enough effect; inconclusive = small, poorly fitted or top-dose-only effect; inactive = no such curve, though single readings can be large or run the other way; tested in mouse RAW 264.7 cells; also: nearly all actives have a fitted effect of over 55% in size
HT1080 IDH1KD tx: HT-1080 IDH1 knockdown cell toxicity (counter line). HT-1080 IDH1 knockdown viability, ATP luminescence, 48 h. Potency, µM (top dose mostly 46.1 µM), usual class: cytotoxic. hit rate 2% among 360,000
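IDH1KD HT-1080 cells, 750/well, RPMI + 5% FBS; compound pinned after 2 h settling; 48 h, 37 °C; CellTiter-Glo luminescence; % activity normalised to DMSO and no-cell wells; curves fitted, classed by r2 and efficacy.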
Of the large screens only hits and unclear results are named; the others gave an inactive call. Hits are enriched below; roughly 19% of the tested compounds scored in any of these assays. Unless noted, calls follow the shape of the dose curve; as a rule, active = well fitted curve in the direction sought with a large enough effect; inconclusive = small, poorly fitted or top-dose-only effect, or another doubt; inactive = no such curve, though single readings can be large; an effect the other way counts as inactive or inconclusive.

CC(C)C[C@@H]1O[C@H](C(C)C)Cc2[nH][nH]c(=O)c21	TDP1 cell noCPT inconclusive, DT40 TDP1 CPT inconclusive (no result: uPA surface inh)
O=C(C1CCC(Cn2c(=O)c3sccc3n(Cc3cccc(F)c3)c2=O)CC1)N1CCCCC1 (stereo not given)	TDP1 cell noCPT 5.8µM, DT40 TDP1 CPT inconclusive (no result: HT1080NT lethal, IL1B secr inh, uPA surface inh, HT1080 IDH1KD tx)
CN1CCc2c(sc(NC(=O)c3ccc(S(=O)(=O)N4CCCCCC4)cc3)c2C(N)=O)C1	HT1080NT lethal 23.1µM, TDP1 cell noCPT 11.6µM, IL1B secr inh -96.1, DT40 TDP1 CPT 18.4µM, HT1080 IDH1KD tx 20.6µM
CCN(CC)c1ncnc2c1ncn2[C@H]1CN(Cc2ccc(-c3ccccc3)cc2)C[C@@H](CO)O1	HT1080NT lethal inconclusive, TDP1 cell noCPT 16µM, IL1B secr inh -54, DT40 TDP1 CPT inconclusive, HT1080 IDH1KD tx inconclusive (no result: uPA surface inh)
COc1cccc2cc(-c3nc(-c4ccccc4F)no3)c(=O)oc12	none (no result: HT1080NT lethal, IL1B secr inh, uPA surface inh, HT1080 IDH1KD tx)
Cc1ccc(S(=O)(=O)NCCCNS(=O)(=O)c2ccccc2)cc1	none
COc1ccc(/C=C/C(=O)N2CCc3c(cnc(C)c3CNC(=O)c3ccsc3)C2)cc1OC	none (no result: HT1080NT lethal, IL1B secr inh, uPA surface inh, HT1080 IDH1KD tx)
C/C(=N\Nc1cc(N2CCOCC2)nc(C)n1)c1cccc([N+](=O)[O-])c1	TDP1 cell noCPT 10µM, DT40 TDP1 CPT 16µM
CCCCc1ccc(/C(C)=N/Nc2cc(N3CCOCC3)nc(C)n2)cc1	HT1080NT lethal inconclusive, TDP1 cell noCPT 23µM, DT40 TDP1 CPT inconclusive, HT1080 IDH1KD tx inconclusive
Cc1c(C(=O)NCc2ccc3c(c2)OCO3)sc(=O)n1Cc1cccc(F)c1	TDP1 cell noCPT inconclusive, DT40 TDP1 CPT inconclusive (no result: uPA surface inh)
Cc1ccc2[nH]c3c(c2c1)CN(C(=O)CC1(c2ccccc2)CC(=O)N(Cc2cccnc2)C1=O)CC3 (stereo not given)	TDP1 cell noCPT 16µM, DT40 TDP1 CPT inconclusive (no result: HT1080NT lethal, IL1B secr inh, uPA surface inh, HT1080 IDH1KD tx)
Cc1ccc(NC(=O)COC(=O)/C(=C/c2cccs2)c2cccs2)cc1S(=O)(=O)N(C)C	TDP1 cell noCPT 14.6µM, DT40 TDP1 CPT 16.4µM
Nc1ccc2c(c1)Cc1c(F)cccc1-2	TDP1 cell noCPT inconclusive
COc1cc2cc[n+](Cc3ccc([N+](=O)[O-])cc3)cc2cc1OC	TDP1 cell noCPT inconclusive, DT40 TDP1 CPT 18.4µM
COc1ccc2c(c1)OCC(Cc1ccc(OC)c(OC)c1)C2O (stereo not given)	TDP1 cell noCPT inconclusive (no result: HT1080NT lethal, IL1B secr inh, uPA surface inh, HT1080 IDH1KD tx)
O=c1[nH]cnc2c1ncn2C1OCC(O)C(O)C1O (stereo not given)	uPA surface inh inconclusive
O=C(N/N=C/c1ccc2c(c1)OCO2)c1ccc(NS(=O)(=O)c2cccs2)cc1	IL1B secr inh -60.2, HT1080 IDH1KD tx inconclusive
Fc1ccc(-c2nc3ccc(Cl)cn3c2Cc2cccc(F)c2)cc1	HT1080NT lethal inconclusive, TDP1 cell noCPT 23.1µM, DT40 TDP1 CPT inconclusive, HT1080 IDH1KD tx inconclusive (no result: uPA surface inh)
Nc1ncnc2c1nc(Br)n2C1CC(O)C(CO)O1 (stereo not given)	none (no result: HT1080NT lethal, IL1B secr inh, uPA surface inh, HT1080 IDH1KD tx)
O=C(/C=C/c1ccccc1Cl)N(c1ccccn1)C1CCCCC1	HT1080NT lethal inconclusive, TDP1 cell noCPT 16µM, DT40 TDP1 CPT inconclusive
CCOC(=O)c1c(-c2cccs2)csc1NC(C)=O	TDP1 cell noCPT inconclusive
O=C(COc1ccccc1)Nc1nnc(-c2ccc(Cl)cc2)o1	TDP1 cell noCPT inconclusive, DT40 TDP1 CPT inconclusive
Oc1c(C(c2ccccc2)N2CCOCC2)sc2nc(-c3ccco3)nn12 (stereo not given)	none (no result: HT1080NT lethal, IL1B secr inh, uPA surface inh, HT1080 IDH1KD tx)
O=C(CSc1ccc2nnc(CCNC(=O)c3ccccc3)n2n1)NCCc1ccccc1	none
Cc1ccccc1CN1C(=O)/C(=C\c2ccc(C(=O)NCCN3CCOCC3)cc2)Sc2ccccc21	HT1080NT lethal inconclusive, TDP1 cell noCPT inconclusive, IL1B secr inh inconclusive, DT40 TDP1 CPT inconclusive, HT1080 IDH1KD tx inconclusive
O=c1c2sccc2n(Cc2cccc(F)c2)c(=O)n1-c1ccc(F)cc1	TDP1 cell noCPT 18µM, DT40 TDP1 CPT 15µM, HT1080 IDH1KD tx inconclusive
CCCCN(CCCC)CCNC(=O)c1cc(=O)[nH]c2ccc(S(=O)(=O)N3CCCCCC3)cc12	TDP1 cell noCPT 16µM, DT40 TDP1 CPT inconclusive (no result: HT1080NT lethal, IL1B secr inh, uPA surface inh, HT1080 IDH1KD tx)
COc1cc(CC(=O)Nc2nc(C)cs2)cc(OC)c1OC	TDP1 cell noCPT 21µM, DT40 TDP1 CPT 12µM
Cc1ccccc1Cn1c(C)c(C(=O)NCCC#N)sc1=O	HT1080NT lethal inconclusive (no result: uPA surface inh)

From PubChem
